Each structure is given as a SMILES string.

In the experiment the target is PEG-3 (UniProt Q6IN02). The experiment in a line: GAPDH versus PEG-3 reporter suppression – cell-based, luminescence, counter-screen for PEG-3 promoter inhibitor project, SAR follow-up (AID 651551). Particulars: HeLa PEG-Prom / GAPDH luciferase reporter, 6 or 24 h, run 2, 24 h; at 99 µM (top of the series). On the technique in general: The purpose of a counterscreen is to sort out artefacts and off-target activity.
In the case of `CCCn1nc(C(=O)Nc2nc3ccccc3s2)c2ccccc2c1=O`, the inhibition % (higher = more inhibition) amounted to 18.4%.
To `O=C(Nc1nc2ccccc2s1)c1nn(-c2ccccc2)c(=O)c2ccccc12` belongs -4.01%.
Then `COc1ccc(-n2nc(C(=O)NCC(=O)Nc3ccc(OC)c(OC)c3)c3ccccc3c2=O)cc1`, with 35.2%.
Then `Cc1ccc(Cl)cc1Nc1nc(-c2sc(NC(=O)c3ccco3)nc2C)cs1`, with 1.6%; and `COCCCNC(=O)c1ccc(Cn2c(=O)c3ccccc3n(Cc3ccccc3C#N)c2=O)cc1`, with 54.9%; and `COc1ccccc1Nc1nc(-c2sc(NC(=O)c3ccco3)nc2C)cs1`, with 10%.
With `Cc1nc(NC(=O)c2ccccc2)sc1-c1csc(Nc2ccccc2)n1`, the inhibition % (higher = more inhibition) turned out to be 63.3%.
To `Cc1cc(NC(=O)c2ccccc2)n(-c2nc3ccccc3[nH]2)n1` belongs -13.6%; to `COc1ccc(-n2nc(C(=O)NCC(=O)Nc3cccc(OC)c3)c3ccccc3c2=O)cc1`, 21.2%; to `CCCn1nc(C(=O)Nc2nc(-c3ccncc3)cs2)c2ccccc2c1=O`, 40.8%.
On to `CCn1cc(C(=O)NCc2ccco2)c(=O)c2cc(S(=O)(=O)N3CCCC3)ccc21`, for which the inhibition % (higher = more inhibition) is 24%.
Then `Cc1nc(NC(=O)c2ccccc2)sc1-c1csc(Nc2ccccc2Cl)n1`, with -54.5%.
To `COc1ccc(Cl)cc1Nc1nc(-c2sc(NC(=O)c3ccccc3)nc2C)cs1` belongs 76.3%; to `Cc1cc(NC(=O)c2ccccc2)n(-c2nc3ccccc3n2C)n1`, 12.8%.
To `CCn1nc(C(=O)Nc2nc(-c3ccccn3)cs2)c2ccccc2c1=O` belongs 53.3%; to `Cc1cc(NC(=O)c2cccc(C)c2C)n(-c2nc3ccccc3[nH]2)n1`, 24%.
For `CCCn1nc(C(=O)Nc2nc(-c3ccccn3)cs2)c2ccccc2c1=O`, the inhibition % (higher = more inhibition) was 44.6%.
To `Cc1nc(NC(=O)c2ccccc2)sc1-c1csc(Nc2cccc(Cl)c2C)n1` belongs -15.2%; to `COc1ccc(-n2nc(C(=O)NCC(=O)Nc3cc(OC)c(OC)c(OC)c3)c3ccccc3c2=O)cc1OC`, 40.8%.
As to `O=C(Nc1nccs1)c1nn(-c2ccccc2)c(=O)c2ccccc12`, the inhibition % (higher = more inhibition) came to 49.2%.
To `Cc1cc(NC(=O)c2ccccc2C(F)(F)F)n(-c2nc3ccccc3[nH]2)n1` belongs 91.9%; to `O=C(Nc1nc(-c2ccccc2)cs1)c1nn(-c2ccccc2)c(=O)c2ccccc12`, 21.2%; to `Cc1cc(NC(=O)c2ccccc2C)n(-c2nc3ccccc3[nH]2)n1`, 11.5%.

The values are drawn from PubChem BioAssay AID651551 (Sanford-Burnham Center for Chemical Genomics, 2012).
